Screening data (PubChem)
A selection: hits, their analogues and other compounds. The true share with any hit is near 2.4%.
D2 ag-1 – Beta-Arrestin HTS for Positive Allosteric Modulators of the Human D2 Dopamine Receptor: Agonists | activation, % (concentration not given with the values) | D(2) dopamine receptor (Homo sapiens), P14416 | 0.084% of 360,000 active | DiscoveRx PathHunter D2 beta-arrestin, luminescence, 90 min; 100% = 57 uM dopamine signal; in the data active = activation above about 40%
Target sequence (P14416 whole entry, looked up): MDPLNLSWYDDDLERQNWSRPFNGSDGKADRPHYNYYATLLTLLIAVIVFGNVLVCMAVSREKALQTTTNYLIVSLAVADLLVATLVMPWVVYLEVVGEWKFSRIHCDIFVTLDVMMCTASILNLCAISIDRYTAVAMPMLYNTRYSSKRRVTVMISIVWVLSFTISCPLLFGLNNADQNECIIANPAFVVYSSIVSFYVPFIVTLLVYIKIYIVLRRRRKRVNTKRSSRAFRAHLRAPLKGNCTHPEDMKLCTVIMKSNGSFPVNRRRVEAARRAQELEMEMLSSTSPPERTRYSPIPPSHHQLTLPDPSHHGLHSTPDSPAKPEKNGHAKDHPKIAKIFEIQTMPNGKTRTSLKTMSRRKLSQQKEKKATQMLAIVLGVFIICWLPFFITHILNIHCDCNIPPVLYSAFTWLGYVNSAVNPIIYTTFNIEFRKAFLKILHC
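DiscoveRx PathHunter D2 beta-arrestin cells (2,100/well) attached overnight, then compound-stimulated 90 min at 37 C in HBSS/10 mM HEPES/0.1% Tween-20 buffer; beta-galactosidase complementation read by luminescence after 1 h at ambient temperature. Dopamine 57 uM final (EC100) as control.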
D2 PAM-1 – Beta-Arrestin HTS for Positive Allosteric Modulators of the Human D2 Dopamine Receptor: Potentiators; DiscoveRx D2 beta-arrestin cells, luminescence, 90 min; 100% = 57 uM dopamine signal; D(2) dopamine receptor (Homo sapiens), P14416; 0.23% of 360,000 active; potentiation, % (no concentration beside the values); in the data active = potentiation above about 50%
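PathHunter D2 cells, attached overnight at 37 deg C, received compound in DMSO plus dopamine at EC20 (50 nM final) for 90 min at 37 deg C. Beta-arrestin recruitment was read as luminescence after 1 h with detection reagent at ambient temperature.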
D2 PAM-2 – HTS Assay for Positive Allosteric Modulators of the Human D2 Dopamine Receptor: Primary Screen for Potentiators | AID 485347, 2010 | potentiation, % at 10 µM | 0.34% of 340,000 active | HEK293 T-REx D2, calcium flux, EC20 dopamine potentiation | D(2) dopamine receptor (Homo sapiens), P14416;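 active = potentiation over 3 SD above the plate norm, cut at about 30% in these data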; note: 0% is about no effect
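Tetracycline-induced HEK293 T-REx cells force-coupled to calcium signalling expressed D2; compounds were pin-added after a 10 s baseline, read kinetically 180 s, then an EC20 dopamine challenge followed with a further 180 s calcium read.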
D2 antagonist – HTS Assay for Allosteric Antagonists of the Human D2 Dopamine Receptor: Primary Screen for Antagonists; D(2) dopamine receptor (Homo sapiens), P14416; HEK293 TREx D2 cells, calcium flux, dopamine EC80; inhibition, % at 10 µM; 2% of 340,000 active; AID 485344, 2010; in the data active = inhibition above about 30%; inactive = below that, where a call was filed; note: 0% is about no effect
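Calcium flux kinetic readout in an inducible HEK293 TREx D2 line plated overnight at 30 C. After 180 s compound exposure, an EC80 dopamine challenge follows with another 180 s kinetic read to detect antagonism.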
D2 ag-2 – HTS Assay for Allosteric Agonists of the Human D2 Dopamine Receptor: Primary Screen for Agonists | AID 485358, 2010 | HEK293 T-REx D2 cells, calcium flux agonist mode | activation, % at 2 µM | 0.53% of 340,000 active | D(2) dopamine receptor (Homo sapiens), P14416;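 active = activation over 3 SD above normal in the single-dose calcium agonist read, cut at about 30% in these data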; note: 0% is about no effect
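HEK293 Trex D2 cells, tetracycline-induced, o/n 30 C 5% CO2; no-wash Ca dye, RT 30–90 min; 10-cycle baseline, 23 nl cpd added, kinetic Ca read 180 s; agonist hits = positive Ca response.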
An asterisk follows results filed as active; u = inconclusive; x = no result given; ! = not confirmed by another sample.

SMILES	D2 ag-1	D2 PAM-1	D2 PAM-2	D2 antagonist	D2 ag-2
COc1ccc(Cl)cc1N(C(=O)c1ccco1)C(C(=O)NC1CCCC1)c1cccnc1 (centres undefined)	-5	-10	-3	4	-2
COc1cc(N)c(Cl)cc1C(=O)N[C@H]1CCN(CCCOc2ccc(F)cc2)C[C@H]1OC	-4	-24	-13	-15	1
COc1cccc(CN(C)C(=O)CNC(=O)c2cccs2)c1OC	-7	0	-1	38*	1
CN1/C(=C\C=C(C#N)C#N)C(C)(C)c2ccccc21	1	0	2	24	6
COc1cccc(-c2c(C(=O)N/N=C(\C)c3ccco3)nnn2-c2nonc2N)c1	-2	-10	9	9	9
C=CCN(C)CC/C=C1\c2ccccc2CSc2ccccc21	-2	-32	-23	68*	1
CCOC(=O)CSc1nnc(COc2ccc3ccccc3c2)o1	-1	0	6	34*	0
COc1ccc(C(=O)NNC(=O)C(=O)Nc2ccc(C)cc2)cc1	-8	-8	x	9	-3
Cc1ccc(NC(=O)N2CCC(C(=O)NCc3ccccc3)CC2)cc1	-2	-12	-7	39*	0
CCOC(=O)c1c(C)oc2c1c(CN1CCN(CCO)CC1)c(O)c1ccccc12	6	22	7	-10	0
COc1cc(/C=C(\C#N)c2nc3ccccc3[nH]2)cc(OC)c1O	12	5	-2	9	36*
COc1cc(/C=C2\SC(=S)N(C(C(=O)O)c3ccccc3)C2=O)ccc1O (centres undefined)	-10	-20	0	1	33*
Cc1ccc(C)c(C(=O)O/N=C(\N)c2ccc(Br)cc2)c1	12	57*	12	0	-1
c1ccc(N2CCN(Cc3nc4ccccc4[nH]3)CC2)nc1	5	-3	-21	-10	15
COCCCNC(=O)CN1C(=O)c2cccnc2Sc2ccccc21	x	x	8	x	0
Cn1nnc(NC(=O)CSc2nnnn2-c2ccc(F)cc2)n1	0	-3	x	x	x
Cc1cccc(N(C)S(=O)(=O)c2nnc(NC(=O)C(C)Oc3ccccc3)s2)c1 (centres undefined)	x	x	-5	x	0
CCCC(C(=O)O)N1C(=O)/C(=C2\C(=O)N(C)c3ccccc32)SC1=S (centres undefined)	13	61*	-6	1	-1
CC(OC(=O)c1cccnc1SCc1cc(=O)n2ccccc2n1)c1ccccn1 (centres undefined)	3	-5	30*	2	-1
COc1cc2c(cc1OC)-c1nnnn1C(C)(C)C2	1	-5	-1	-1	0
COc1ccc(NC(=O)c2cc(S(=O)(=O)N3CCCC3)c[nH]2)cc1	-30	0	6	-5	0
O=c1c2ccccc2n2c(-c3ccc(Cl)cc3)nnc2n1CCc1ccccc1	x	x	13	x	-1
CCn1ncc(/C=C2/SC(=S)NC2=O)c1C	-2	-13	-12	12	33*
COCCN(C(=O)COc1ccccc1)c1nnc(-c2cccnc2)s1	1	28	-1	-7	0
COc1ccccc1-n1c(SCC(=O)NC2CCS(=O)(=O)C2)nc2cc([N+](=O)[O-])ccc21 (centres undefined)	0	-1	-5	-18	0
SMILES	D2 ag-1	D2 PAM-1	D2 PAM-2	D2 antagonist	D2 ag-2
O=C(CN1CCc2ccccc2C1)Nc1ccc(Br)cc1	-1	-40	-22	58*	1
O=C(CCCCCn1c(=O)[nH]c2ccccc2c1=O)N1CCN(Cc2ccc3c(c2)OCO3)CC1	3	2	-17	5	35*
CCc1ccc(NC(=O)C2CC(=O)N=C(N)S2)cc1 (centres undefined)	-1	-8	2	9	0
CN(CC(=O)Nc1ccc(F)cc1)C(=O)CSc1ccc2c(c1)OCCO2	-2	-2	-16	9	0
CCCCOc1ccc(C(=O)Nc2ccc3c(c2)CCCN3S(=O)(=O)c2ccc(C)cc2)cc1	x	x	2	x	1
CCOC(=O)c1ccc2c(c1)N(Cc1ccc(F)cc1Cl)C(=O)c1ccccc1S2(=O)=O	x	x	12	x	x
O=C(NCCc1csc(-c2cccc(F)c2)n1)c1cccs1	x	x	-4	x	-1
CC1=C(C(=O)Nc2ccccc2)C(c2ccncc2)n2nc(SCc3ccccc3Cl)nc2N1 (centres undefined)	x	x	-3	x	x
CC(C)c1ccc(Nc2nc3ccc(C(=O)c4ccccc4)cc3n3cnnc23)cc1	x	x	3	x	-1
Cc1ccc(CNCC2CCCO2)o1 (centres undefined)	-2	0	-4	9	-1
O=C(CN1CCN(Cc2ccccc2)CC1)Nc1cccc(C(F)(F)F)c1	-2	-14	-24	39*	0
COc1ccc(C(CNC(=S)NCc2ccccc2)N2CCCC2)cc1 (centres undefined)	-5	-17	-18	41*	0
Cc1cc(O)ccc1NC(=O)CCN1C(=O)c2ccc([N+](=O)[O-])cc2C1=O	u	73*	4	27	-1
N/C(Cc1ccc(Cl)c(Cl)c1)=N\OC(=O)c1ccc(Br)o1	u	60*	-11	2	1
CCOC(=O)c1sc(N/N=C/c2cc(Br)c(O)c(OC)c2)nc1C	41*	51*	13	-12	-1
CCOC(=O)N1CCN(S(=O)(=O)CCNC(=O)c2ccc(F)cc2)CC1	-5	-1	6	-8	x
Nc1nc(-c2ccc(Cl)cc2)cn1N	-3	-6	5	30*	0
Cc1nc(-c2ccc(F)cc2)c(CC(=O)N(C)CC(=O)Nc2ccc(Br)cc2C)s1	-4	-5	-25	58*	1
CCOc1ccc(C2c3[nH]c4ccccc4c3CCN2C(=O)CSc2ccccc2)cc1 (centres undefined)	x	x	4	x	0
O=C(c1ccco1)N1CCN(C(=O)C2CCN(S(=O)(=O)c3cnc[nH]3)CC2)CC1	-2	-19	13	52*	1
O=C(Nc1ccc(C(=O)NCCCN2CCCCC2)cc1)C1=CSCCO1	2	-10	x	x	x
CC1CCN(CCCOc2ccc(OCc3ccccc3)cc2)CC1	-9	-37	-18	8	2
COc1cccc(C(=O)NN2c3ccccc3CCc3ccccc32)c1	4	4	2	51*	-4
O=C(O)c1ccc(NC(=O)c2ccc3c(c2)C(=O)N(c2ccccc2)C3=O)cc1	-6	-5	2	7	0
